Assay outcomes: PubChem BioAssay, National Center for Advancing Translational Sciences (NCATS)
Tau fibril ThT: qHTS for Inhibitors of Tau Fibril Formation, Thioflavin T Binding; recombinant tau K18 P301L, heparin-induced fibrillization, ThT fluorescence; actives 2.1% (n = 270,000); Potency, µM (doses to about 57.4 µM), inactives show at the top dose activity, negative = inhibition, hits mostly inhibitors; Microtubule-associated protein tau (Homo sapiens), P10636; also: nearly all actives have a fitted effect of over 55% in size
Target sequence (P10636 561-689 P618L limits assumed): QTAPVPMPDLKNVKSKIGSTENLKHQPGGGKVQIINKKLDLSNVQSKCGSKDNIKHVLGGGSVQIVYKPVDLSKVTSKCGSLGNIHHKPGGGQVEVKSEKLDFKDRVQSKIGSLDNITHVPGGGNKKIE
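In this qHTS, human K18 P301L tau is incubated with compound and heparin for 6 hr at 37 C, and Thioflavin T fluorescence then reports fibril load.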
Tau fluor counter: Counterscreen qHTS for Inhibitors of Tau Fibril Formation, Fluorescence Polarization | tau K18 P301L Alexa594 fluorescence, heparin fibrillization | Potency, µM (titrated, usually from 57.7 µM), for the others: top-dose activity change, negative = decrease | actives 0.93% (n = 280,000) | AID 1463, 2008; also: nearly all actives have a fitted effect of over 55% in size
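Human tau K18 P301L (15 uM unlabeled, 0.24 uM Alexa 594-labeled) in 100 mM sodium acetate pH 7 with 20 uM heparin, 6 hr at 37 C. ThT 30 uM added, 1 hr ambient; Alexa 594 FP and total fluorescence read at 555/632 nm.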
TR SRC2 fluor cs: Total Fluorescence Counterscreen for Inhibitors of the Interaction of Thyroid Hormone Receptor and Steroid Receptor Coregulator 2; TRb/SRC2 Texas Red total fluorescence interference; Potency, µM (highest dose often 106 µM), without a hit: at the top dose fluorescence change, negative = quenching; actives 0.29% (n = 280,000); AID 1479, 2009; active = well fitted curve in either direction with a large enough effect; inconclusive = small, poorly fitted or top-dose-only effect
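Human TRb ligand-binding domain at 0.6 uM with 20 nM Texas Red SRC2 peptide in Tris buffer containing 1 uM T3 and 5% DMSO, incubated with compound 5 h at ambient temperature. Total fluorescence (555/632 nm) calculated as parallel + 2 × perpendicular.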
Tau FP inhib: qHTS for Inhibitors of Tau Fibril Formation, Fluorescence Polarization | actives 0.39% (n = 280,000) | Potency, µM (series often up to 57.7 µM), for the others: at the top dose activity, negative = inhibition, actives largely listed as inhibitors | Microtubule-associated protein tau (Homo sapiens), P10636 | AID 1468, 2008 | K18 P301L tau heparin fibrillization, Alexa594 FP, 6 h; also: nearly all actives have a fitted effect of over 55% in size
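Human tau K18 […] P301L fragment, 15 uM unlabeled plus 0.24 uM Alexa 594-labeled tau (final), with compound and 20 uM heparin in 100 mM sodium acetate pH 7; 6 hr at 37 C, then Alexa 594 FP read.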
TRb-SRC2 inh: qHTS for Inhibitors of the Interaction of Thyroid Hormone Receptor and Steroid Receptor Coregulator 2. Potency, µM (doses to about 106 µM), inactives show top-dose activity change, negative = inhibition, usual class: inhibitors. AID 1469, 2008. TRbeta-SRC2 peptide binding, fluorescence polarization; receptor liganded with 1 µM T3. actives 0.065% (n = 280,000). Thyroid hormone receptor beta (Homo sapiens), P10828;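 also: plate controls were bound peptide for no effect and peptide without receptor for full effect; nearly all actives have a fitted effect of over 50% in size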
Target sequence (P10828 whole entry, looked up): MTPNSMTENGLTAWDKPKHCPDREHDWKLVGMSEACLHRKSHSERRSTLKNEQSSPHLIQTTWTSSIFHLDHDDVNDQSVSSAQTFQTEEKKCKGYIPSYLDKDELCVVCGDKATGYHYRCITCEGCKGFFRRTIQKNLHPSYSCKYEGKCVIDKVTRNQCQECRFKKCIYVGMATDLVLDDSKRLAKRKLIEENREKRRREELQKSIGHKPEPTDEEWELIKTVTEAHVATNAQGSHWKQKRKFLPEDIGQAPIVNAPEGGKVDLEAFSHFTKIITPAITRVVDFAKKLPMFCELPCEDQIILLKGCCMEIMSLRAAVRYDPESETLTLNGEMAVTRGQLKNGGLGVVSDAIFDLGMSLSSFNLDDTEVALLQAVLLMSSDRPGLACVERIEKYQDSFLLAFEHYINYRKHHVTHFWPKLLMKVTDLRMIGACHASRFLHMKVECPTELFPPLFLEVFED
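Quantitative HTS by FP: 0.6 uM TRb LBD, 20 nM labeled SRC2 20-mer, 1 uM T3, 5% DMSO; 5 hr ambient incubation; % activity per concentration and potencies from concentration series.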
Starred values were filed as active, the others as inactive; ? = inconclusive; nt = no result given; [ ] = another dose, or the depositor's remark. The list is not random: actives were taken first. Their share in the collection is about 3%. Unless noted, calls follow the shape of the dose curve; as a rule, active = well fitted curve in the direction sought with a large enough effect; inconclusive = small, poorly fitted or top-dose-only effect, or another doubt; inactive = no such curve, though single readings can be large; an effect the other way counts as inactive or inconclusive. Unless noted, % is scaled to controls: 0 for no effect and ±100 for the full control effect; potency is read from the fitted curve at half-maximal effect.

SMILES	Tau fibril ThT	Tau fluor counter	TR SRC2 fluor cs	Tau FP inhib	TRb-SRC2 inh
O=C(O)CC/C(=C\c1ccc(N2CCCC2)c([N+](=O)[O-])c1)c1nc2ccccc2s1	4.5µM*	-24%	-3%	-12%	9%
CC(C)NC(=O)c1ccc(-n2c(-c3ccccc3)cc3c2CCCC3)cc1	0%	-16%	-16%	?	-1%
O=C(O)c1cccc(N2C(=S)N=C(Nc3ccccc3)C23CCCCC3)c1	4%	11%	1%	5%	3%
CCN(CC)c1ccc(/C=N/NS(=O)(=O)c2ccc(C)c([N+](=O)[O-])c2)cc1	?	?	-1%	-3%	-8%
Nc1nc(SCc2ccc([N+](=O)[O-])cc2)c2ncn([C@@H]3O[C@H](CO)[C@H](O)[C@H]3O)c2n1	-11%	-5%	-7%	7%	-3%
Cc1ccc(C(=O)Nn2c(O)c(C=C3N=c4ccccc4=N3)sc2=S)cc1	?	?	-4%	-14%	-8%
Cc1nc(NCc2ccccc2)c2nc(-c3ccccc3)n(CCCN3CCCCC3C)c2n1 (stereo unspecified)	2%	-12%	3%	3%	-2%
CC(=O)c1ccc(NC(=S)NCCc2ccc(S(N)(=O)=O)cc2)cc1	?	-11%	-2%	8%	-2%
Cn1c(=O)c2nc3ccc(NC(=O)C(F)(F)F)cc3nc2n(C)c1=O	11%	-6%	11%	-1%	2%
Nc1ccc2oc(-c3ccccc3Cl)cc(=O)c2c1O	?	?	0%	?	7%
O=C(OCC1CCC2OC2C1)C1CCC2OC2C1 (stereo unspecified)	nt	nt	3%[201 µM]	nt	3%[201 µM]
O=C(NCc1cccnc1)C(=O)NCC(c1cccnc1)N1CCN(c2ccccc2F)CC1 (stereo unspecified)	-11%	-13%	100µM*[quencher]	-4%	-24%
COc1ccc(Nc2cc(C(=O)NCCCN(C)C3CCCCC3)c3ccccc3n2)cc1	?	11µM*[quencher]	-2%	?	-5%
CCCCOCCOCCOC(C)=O	nt	nt	-5%[201 µM]	nt	2%[201 µM]
NS(=O)(=O)c1ccc(N/C=C/C(=O)c2ccc(Br)cc2)cc1	6%	2%	-4%	-4%	-6%
CCc1ccc[n+](-c2[nH]c(=O)sc2/C=N/NC([S-])=Nc2ccccc2)c1	25µM*	-25%	-9%	?	4%
Cc1ccc2c(c1)C(=O)OC(C(=O)Nc1ncc(Cc3ccc(C(C)C)cc3)s1)C2 (stereo unspecified)	-1%	-2%	1%	-5%	8%
CC(=O)Nc1c(C)nn(-c2ccccc2)c1N1CCC(C(=O)Nc2ccccc2C(F)(F)F)CC1	-3%	-4%	-1%	-2%	0%
NC(=O)c1sc(=S)n2c1[nH]c(=O)c1sccc12	11µM*	-26%	-4%	1%	-7%
Cc1cccc(Nc2nc(N)c([N+](=O)[O-])c(NCc3ccco3)n2)c1	?	?	-4%	?	-7%
CCCCn1c(NC(=O)c2ccco2)c(S(=O)(=O)c2ccc(C)cc2)c2nc3ccccc3nc21	16µM*	?	-9%	?	-29%
COc1ccc(OC)c(NS(=O)(=O)c2ccc(N3CCCCS3(=O)=O)cc2)c1	7%	-3%	-1%	-1%	-4%
CCCNC(=O)OC[C@@H]1O[C@H](CCO/N=C(\C)CCN2CCc3nc(-c4ccccc4)c(-c4ccccc4)cc3C2)C=C[C@@H]1Oc1ccc(OC)cc1	-8%[11.5 µM]	-11%[11.6 µM]	-5%[11.2 µM]	-13%[11.6 µM]	0%[11.2 µM]
O=C(Cc1ccc(F)cc1)NCc1ccc2c(c1)CCN2C(=O)c1ccc(F)cc1	13%	-4%	1%	-11%	0%
CCCC(=O)C1=C(c2ccc(C)cc2)N(C(=O)CCC)n2cnnc2S1	16µM*	?	1%	-14%	4%
SMILES	Tau fibril ThT	Tau fluor counter	TR SRC2 fluor cs	Tau FP inhib	TRb-SRC2 inh
COc1cc([C@@H]2Nc3c(F)cccc3[C@@H]3C=CC[C@@H]32)cc(Br)c1OC	-9%	-16%	-3%	-2%	9%
Cc1ccc(C2C(C#N)=C(N)SC(N)=C2C#N)cc1	?	?	3%	-8%	-4%
CC1=CC(C)(C)N2C(=O)C(=O)c3cc(OC(=O)c4ccco4)cc1c32	13µM*	-28%	-1%	1%	-2%
COc1cccc(N2CCN(C(=O)C3CCN(S(=O)(=O)c4c(C)noc4C)CC3)CC2)c1	-6%	-12%	-1%	6%	-6%
CC1CCCN(C(=S)SCC(=O)c2cc(Br)cc(Br)c2O)C1 (stereo unspecified)	16µM*	?	10%[53 µM]	?	19%[53 µM]
Cc1ccc(NS(=O)(=O)c2ccc(N3CCN(c4ccc(O)cc4)CC3)c([N+](=O)[O-])c2)c(C)c1	14µM*	11µM*[quencher]	0%	8%	3%
NS(=O)(=O)c1ccc(NN=C2CCN(Cc3ccccc3)CC2)c([N+](=O)[O-])c1	25µM*	-27%	-4%	12%	-7%
COc1ccc2c(/C=N/NS(=O)(=O)c3ccc(C)cc3)c[nH]c2c1	?	13µM*[quencher]	-4%	13%	-4%
Cc1ccc(C)c(NC(=O)C(=O)NCCc2csc3nc(-c4ccccc4C)nn23)c1	-3%	-20%	22µM*[quencher]	-5%	-15%
NS(=O)(=O)c1ccc(N/C=C\C(=O)c2ccc(F)cc2)cc1	-2%	-4%	0%	3%	-6%
CCOC(=O)CCCNC(=O)N1CCc2nc(-c3ccc(OC)cc3C)c3c(c2C1)CO[C@@H](c1ccccc1)C3	-2%[11.5 µM]	-4%[11.6 µM]	-3%[11.2 µM]	4%[11.6 µM]	2%[11.2 µM]
Cc1ccc(C(=O)NCCNc2ccc(Cl)cc2[N+](=O)[O-])o1	16µM*	-25%	-2%	-14%	-20%
Nc1nc(Nc2ccc(Cl)cc2)nc(NCc2ccco2)c1[N+](=O)[O-]	?	?	-5%	16µM*	-1%
COCCNc1ncnc2onc(-c3ccc(F)cc3)c12	1%	-2%	-4%	-8%	-8%
CCCn1cc(S(=O)(=O)c2ccccc2)c(=O)c2cc(F)c(N3CCCC(C)C3)cc21 (stereo unspecified)	-6%	-7%	-7%	7%	1%
CC(C)Cn1cc(NC(=O)Nc2cccc(C(F)(F)F)c2)c2ccccc2c1=O	-10%	8.9µM*[quencher]	?	?	-20%
CC(C)C=O	nt	nt	-3%	nt	1%
Cc1ccc(OCC(=O)N/N=C\c2ccc(-c3cccc(C(=O)O)c3)o2)c(C)c1	7.9µM*	-23%	-31%	5%	-3%
